This passage reports outcome and AC50 results from PubChem BioAssay (EPA / NIEHS).

“And” between values parts separate entries of the source, which are not always exact repeats. Identical values can stand only once. Where a structure was tested more than once in an assay, its records may differ in their call. The source made the active and inactive calls. The calls were made as follows: active = hit-call score of the fitted dose curve at least 0.9, where 1 is the maximum; inactive = score below 0.9.

Read-out in experiment [1]: TIMP metallopeptidase inhibitor 2 (TIMP2), TIMP2 (gene 7077)
In words: BSK_KF3CT_TIMP2: BioMAP Diversity Plus: KF3CT Assay for TIMP metallopeptidase inhibitor 2 (TIMP2) Biomarker Activity (AID 2283071). The conditions noted are these: primary human keratinocytes with fibroblasts; actives raise or lower the signal. A digest of the protocol: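 TIMP-2 measured by ELISA at 24 h in human keratinocyte/fibroblast primary co-cultures exposed to chemicals. Both increases and decreases were fitted against DMSO. Parallel cultures were stained with SRB for total protein as an overt-cytotoxicity check.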

Read-out in experiment [2]: Transforming growth factor beta 1 (TGFb1), TGFB1 (gene 7040)
In words: BSK_KF3CT_TGFb1: BioMAP Diversity Plus: KF3CT Assay for Transforming growth factor beta 1 (TGFb1) Biomarker Activity (AID 2283072). The conditions noted are these: primary human keratinocytes with fibroblasts; actives raise or lower the signal. A digest of the protocol: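 ELISA quantifies TGF-b1 at 24 h post-dose in a primary human skin co-culture of keratinocytes and fibroblasts, with gain or loss judged against DMSO. Parallel SRB total-protein staining flags overt cytotoxicity.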

Read-out in experiment [3]: C-C motif chemokine 2 (Homo sapiens) (UniProt P13500)
In words: BSK_KF3CT_MCP1: BioMAP Diversity Plus: KF3CT Assay for Monocyte Chemoattractant Protein 1 (MCP1/CCL2) Biomarker Activity (AID 2283073). To be noted: primary human keratinocytes with fibroblasts; actives raise or lower the signal. In a few lines: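 Human keratinocyte plus foreskin fibroblast primary co-culture exposed to chemical for 24 h. MCP-1 levels measured by ELISA. Bidirectional curve fitting relative to DMSO negative control as baseline.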

Read-out in experiment [4]: Matrix Metallopeptidase 9 (MMP9), MMP9 (gene 4318)
In words: BSK_KF3CT_MMP9: BioMAP Diversity Plus: KF3CT Assay for Matrix Metallopeptidase 9 (MMP9) Biomarker Activity (AID 2283074).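 As to AC50: MMP9 protein level quantified by ELISA in the co-culture.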 The conditions noted are these: primary human keratinocytes with fibroblasts; actives raise or lower the signal. In a few lines: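 ELISA read-out of MMP-9 at 24 h post-dosing in a co-culture of human skin keratinocytes and foreskin fibroblasts. Gain or loss of signal was fitted in both directions against DMSO.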

Read-out in experiment [5]: urokinase plasminogen activator (uPA), PLAU (gene 5328)
In words: BSK_KF3CT_uPA: BioMAP Diversity Plus: KF3CT Assay for urokinase plasminogen activator (uPA) Biomarker Activity (AID 2283075). To be noted: primary human keratinocytes with fibroblasts; actives raise or lower the signal. A digest of the protocol:
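Skin co-culture (keratinocytes + foreskin fibroblasts), human primary; 24 h post-dose; uPA by ELISA; gain/loss fit vs DMSO baseline.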

Read-out in experiment [6]: E-selectin (Homo sapiens) (UniProt P16581)
In words: BSK_LPS_Eselectin: BioMAP Diversity Plus: LPS Assay for Eselectin Biomarker Activity (AID 2283077). The conditions noted are these: primary human HUVEC with PBMC; actives raise or lower the signal. In a few lines:
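Human umbilical vein endothelial cells co-cultured with peripheral blood mononuclear cells under LPS stimulation; E-selectin measured by ELISA 24 h after chemical dosing. Activity fitted bidirectionally against DMSO as negative control and baseline.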

Read-out in experiment [7]: Interleukin-8 (IL8), CXCL8 (gene 3576)
In words: BSK_LPS_IL8: BioMAP Diversity Plus: LPS Assay for Interleukin-8 (IL8) Biomarker Activity (AID 2283078). To be noted: primary human HUVEC with PBMC; actives raise or lower the signal. In a few lines: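 Human umbilical vein endothelial cells co-cultured with PBMC were stimulated with LPS; IL-8 levels were measured by ELISA 24 h after chemical dosing. Activity was fitted bidirectionally against DMSO as negative control and baseline.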

A short description of experiment [8]: BSK_LPS_SRB: Viability Assessment in the BioMAP Diversity Plus: LPS Assay (AID 2283079).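 Also: total protein by sulforhodamine B absorbance as a cytotoxicity measure; measured one day after compound addition.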 To be noted: primary human HUVEC with PBMC. A digest of the protocol: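 Human umbilical vein endothelial cells co-cultured with PBMC (LPS system) were dosed for 24 h. Total protein was stained with 0.1% sulforhodamine B after 10% TCA fixation, read at 560 nm, and fitted bidirectionally against DMSO baseline.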

Read-out in experiment [9]: Interleukin-1 alpha (IL1a), IL1A (gene 3552)
In words: BSK_LPS_IL1a: BioMAP Diversity Plus: LPS Assay for Interleukin-1 alpha (IL1a) Biomarker Activity (AID 2283080). The conditions noted are these: primary human HUVEC with PBMC; actives raise or lower the signal. A digest of the protocol:
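Human umbilical vein endothelial cells co-cultured with peripheral blood mononuclear cells were LPS-stimulated and exposed to test chemicals for 24 h. IL-1 alpha was quantified by ELISA, with bidirectional curve fitting against DMSO as the negative control and baseline.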

Read-out in experiment [10]: Monocyte Chemoattractant Protein-1 (MCP1), CCL2 (gene 6347)
In words: BSK_LPS_MCP1: BioMAP Diversity Plus: LPS Assay for Monocyte Chemoattractant Protein-1 (MCP1) Biomarker Activity (AID 2283081).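 As to AC50: co-culture stimulated with LPS; secreted MCP-1 protein quantified by ELISA in culture supernatant.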 To be noted: primary human HUVEC with PBMC; actives raise or lower the signal. A digest of the protocol:
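HUVEC plus PBMC co-culture (human primary cells, LPS system) exposed to test chemical for 24 h; MCP-1 measured by ELISA. Bidirectional curve fitting against DMSO baseline; parallel SRB total-protein staining flags overt cytotoxicity.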

A short description of experiment [11]: BSK_LPS_PGE2: BioMAP Diversity Plus: LPS Assay for Prostaglandin E2 (PGE2) Biomarker Activity (AID 2283082).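 As to AC50: secreted prostaglandin E2 measured by ELISA in LPS-stimulated co-culture.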 The conditions noted are these: primary human HUVEC with PBMC; actives raise or lower the signal. In a few lines:
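PGE2 release measured by ELISA in an LPS-activated co-culture of human umbilical vein endothelial cells and peripheral blood mononuclear cells, read at 24 h post-dosing. DMSO served as baseline for bidirectional curve fitting.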

Read-out in experiment [12]: Macrophage colony-stimulating factor (MCSF), CSF1 (gene 1435)
In words: BSK_LPS_MCSF: BioMAP Diversity Plus: LPS Assay for Macrophage colony-stimulating factor (MCSF) Biomarker Activity (AID 2283083). To be noted: primary human HUVEC with PBMC; actives raise or lower the signal. A digest of the protocol: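 Human umbilical vein endothelial cells co-cultured with peripheral blood mononuclear cells were exposed to compound for 24 h. M-CSF levels were measured by ELISA, and bidirectional curve fitting used DMSO as the negative control and baseline.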

Read-out in experiment [13]: Tissue Factor, F3 (gene 2152)
In words: BSK_LPS_TissueFactor: BioMAP Diversity Plus: LPS Assay for Tissue Factor Biomarker Activity (AID 2283084). To be noted: primary human HUVEC with PBMC; actives raise or lower the signal. A digest of the protocol: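 Human umbilical vein endothelial cells co-cultured with peripheral blood mononuclear cells were dosed and stimulated with LPS. Cell-surface CD142 was quantified by ELISA at 24 h. Activity was fitted bidirectionally against DMSO baseline.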

Read-out in experiment [14]: Tumor necrosis factor (Homo sapiens) (UniProt P01375)
Briefly: BSK_LPS_TNFa: BioMAP Diversity Plus: LPS Assay for Tumour Necrosis Factor alpha (TNFa) Biomarker Activity (AID 2283085).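 As to AC50: TNFa protein level quantified by ELISA in the co-culture.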 The conditions noted are these: primary human HUVEC with PBMC; actives raise or lower the signal. A digest of the protocol: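 TNFa was quantified by ELISA in LPS-activated co-cultures of human endothelial cells and PBMC, 24 h post-dosing. Both increases and decreases versus DMSO were fitted.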

Read-out in experiment [15]: Vascular cell adhesion molecule 1 (VCAM1), VCAM1 (gene 7412)
Briefly: BSK_LPS_VCAM1: BioMAP Diversity Plus: LPS Assay for Vascular cell adhesion molecule 1 (VCAM1) Biomarker Activity (AID 2283086). The conditions noted are these: primary human HUVEC with PBMC; actives raise or lower the signal. A digest of the protocol:
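VCAM-1 quantified by ELISA in an LPS-activated co-culture of human endothelial cells and peripheral blood mononuclear cells, read 24 h post-treatment. Fitted in both directions versus DMSO; parallel SRB staining flags overt cytotoxicity.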

Read-out in experiment [16]: CD38, CD38 (gene 952)
Briefly: BSK_SAg_CD38: BioMAP Diversity Plus: SAg Assay for CD38 Biomarker Activity (AID 2283087). The conditions noted are these: primary human HUVEC with PBMC; actives raise or lower the signal. In a few lines:
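CD38 quantified by ELISA (fluorescence) in a superantigen-activated endothelial cell–PBMC co-culture at 24 h post-dose. Activity fitted in both directions relative to DMSO; parallel SRB and Alamar Blue cytotoxicity read-outs.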

Read-out in experiment [17]: CD40, CD40 (gene 958)
In words: BSK_SAg_CD40: BioMAP Diversity Plus: SAg Assay for CD40 Biomarker Activity (AID 2283088). The conditions noted are these: primary human HUVEC with PBMC; actives raise or lower the signal. In a few lines:
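Human umbilical vein endothelial cells co-cultured with PBMC; CD40 levels measured by ELISA with fluorescence read-out 24 h after chemical dosing. Gain or loss of signal fitted bidirectionally against DMSO baseline.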

Read-out in experiment [18]: Monocyte Chemoattractant Protein-1 (MCP1), CCL2 (gene 6347)
In words: BSK_SAg_MCP1: BioMAP Diversity Plus: SAg Assay for Monocyte Chemoattractant Protein-1 (MCP1) Biomarker Activity (AID 2283090). To be noted: primary human HUVEC with PBMC; actives raise or lower the signal. A digest of the protocol: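 Values derive from bidirectional fitting of ELISA-measured MCP1 against DMSO controls. Readings were taken 24 h after dosing human vascular endothelial cells co-cultured with peripheral blood mononuclear cells under superantigen stimulation.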

Read-out in experiment [19]: CD40, CD40 (gene 958)
Briefly: BSK_LPS_CD40: BioMAP Diversity Plus: LPS Assay for CD40 Biomarker Activity (AID 2283076). To be noted: primary human HUVEC with PBMC; actives raise or lower the signal. In a few lines: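 Primary human umbilical vein endothelial cells co-cultured with peripheral blood mononuclear cells, LPS-stimulated, were dosed with chemical and read 24 h later. CD40 levels were measured by ELISA and fitted bidirectionally against DMSO as negative control and baseline.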

Read-out in experiment [20]: CD69, CD69 (gene 969)
In words: BSK_SAg_CD69: BioMAP Diversity Plus: SAg Assay for CD69 Biomarker Activity (AID 2283089). The conditions noted are these: primary human HUVEC with PBMC; actives raise or lower the signal. In a few lines: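 Primary human vascular co-culture (umbilical vein endothelium with peripheral blood mononuclear cells) exposed to test chemical for 24 h. CD69 levels quantified by fluorescence ELISA; DMSO served as negative control for bidirectional fitting.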

Sequence of E-selectin (Homo sapiens) (P16581 whole entry, looked up): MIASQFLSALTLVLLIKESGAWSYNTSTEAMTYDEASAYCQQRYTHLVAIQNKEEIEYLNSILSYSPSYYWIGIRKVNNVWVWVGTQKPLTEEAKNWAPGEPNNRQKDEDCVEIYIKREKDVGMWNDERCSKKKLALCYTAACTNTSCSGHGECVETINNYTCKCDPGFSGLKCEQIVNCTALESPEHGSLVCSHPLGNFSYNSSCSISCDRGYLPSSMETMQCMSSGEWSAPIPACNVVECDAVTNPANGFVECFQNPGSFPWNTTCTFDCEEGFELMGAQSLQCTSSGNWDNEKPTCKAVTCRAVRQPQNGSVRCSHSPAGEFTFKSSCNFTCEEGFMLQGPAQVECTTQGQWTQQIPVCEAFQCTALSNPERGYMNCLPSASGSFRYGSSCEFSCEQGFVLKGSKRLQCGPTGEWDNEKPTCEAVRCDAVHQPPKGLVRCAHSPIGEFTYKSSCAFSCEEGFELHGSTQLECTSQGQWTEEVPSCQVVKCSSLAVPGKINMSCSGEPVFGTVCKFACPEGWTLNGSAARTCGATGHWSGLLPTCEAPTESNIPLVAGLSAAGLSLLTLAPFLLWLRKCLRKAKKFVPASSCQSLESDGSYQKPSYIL
Sequence of Tumor necrosis factor (Homo sapiens) (P01375 whole entry, looked up): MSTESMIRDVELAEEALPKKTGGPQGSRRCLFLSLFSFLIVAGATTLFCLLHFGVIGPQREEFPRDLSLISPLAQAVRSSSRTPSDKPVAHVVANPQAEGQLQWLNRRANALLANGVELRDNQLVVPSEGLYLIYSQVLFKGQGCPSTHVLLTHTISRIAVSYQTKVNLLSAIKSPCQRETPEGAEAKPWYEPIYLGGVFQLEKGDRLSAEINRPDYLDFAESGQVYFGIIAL

`O=C(O)c1cc(Oc2ccc(C(F)(F)F)cc2Cl)ccc1[N+](=O)[O-]`: the outcome in [1], in experiment [2], in experiment [3], in experiment [4], in experiment [5] and in experiment [6] was inactive. The result in experiment [7], in experiment [8], in experiment [9], in [10], in [12] and in experiment [13] was inactive. Moreover, the outcome in experiment [14], in experiment [15], in [16], in experiment [17] and in [18] was inactive. Besides, the AC50 in experiment [11] was 16.4 µM (active).
`CNC(=O)ON=C(SC)C(=O)N(C)C`: the result in experiment [2], in [3], in experiment [4], in [5], in experiment [19] and in [6] was inactive. For the same compound, the result in experiment [7], in [8], in experiment [9], in experiment [10], in experiment [11] and in [12] was inactive. Besides, the result in experiment [13], in [14], in experiment [16], in experiment [17], in [20] and in experiment [18] was inactive. Besides, the AC50 in experiment [15] was 10.2 µM (active).
Regarding `O=[N+]([O-])c1cc(C(F)(F)F)c(Cl)c([N+](=O)[O-])c1Nc1ncc(C(F)(F)F)cc1Cl`, the AC50 is 588 nM (active) and 11.3 µM (active) in experiment [1]; 7.7 µM (active) in experiment [2]; 1.71 µM (active) and 15.5 µM (active) in [3]; 991 nM (active) and 5.6 µM (active) in experiment [4]; 1.37 µM (active) and 7.61 µM (active) in experiment [5]; 1.55 µM (active) and 3.22 µM (active) in [6]. Also, the concentration at half-maximal activity (AC50) in experiment [7] was 2.33 µM (active) and 3.94 µM (active); in experiment [8] it was 2 µM (active) and 3.96 µM (active); in experiment [9] it was 1.35 µM (active) and 2.31 µM (active); in experiment [10], 1.52 µM (active) and 3.74 µM (active); in experiment [11], 7.89 µM (active) and 3.71 µM (active); in [12], 1.49 µM (active) and 2.86 µM (active). Also, the AC50 in experiment [13] was 1.44 µM (active) and 2.17 µM (active); in experiment [14], 1.81 µM (active); in experiment [15] it was 1.5 µM (active) and 2.05 µM (active); in experiment [16] it was 1.35 µM (active) and 2.58 µM (active); in [18], 2.24 µM (active) and 3.79 µM (active). Moreover, the result in [2] and in experiment [14] was inactive.

As a reminder, the AC50 is the concentration giving half of the maximal activity seen.
